# Results taken from ChEMBL document CHEMBL3988442, “University of Dundee, Small-Polar-MMV Screening Library” (2021).
# The whole screen tested about 48,000 compounds, of which about 13,000 (27%) showed an effect of 50% or more. This is one part of the list.
# System: Wolbachia pipientis
# Assay: Anti-Wolbachia Cell-Based Screen
# Type: functional
# Set-up: scale not given: in the data most compounds retested in dose-response had high values
# Details: 5 µM
row,Compound,Percent Effect
1,CC(C)COC(C)C(=O)NCc1ccc(N(C)C)cc1 (centres undefined),-1.344%
2,O=C(c1cc(Br)ccc1-n1cnnn1)N1CCCCC1,184.2%
3,CN(Cc1cc(-c2ccncc2)no1)Cc1nccn1C,1.044%
4,Cc1cc(CN2CCC(C(=O)O)(n3ccc(-c4ccco4)n3)CC2)on1,185.7%
5,CCc1csc(C2CCCN(C(=O)c3c[nH]c(C)n3)C2)n1 (centres undefined),6.503%
6,CC(=O)N1CCC(N2CC[C@H](c3nc4cc(F)ccc4o3)C2)CC1,-6.986%
7,Cc1cc(NCCO)nc(N2CCCC2)c1C#N,-1.529%
8,COc1ccccc1-c1cc(C(=O)Nc2nc[nH]n2)[nH]n1,103.1%
9,CCc1nccn1CC(=O)Nc1cccc(C(=O)OC)c1,94.76%
10,Cn1ccc(C(=O)Nc2nc(-c3ccc4c(c3)CCO4)cs2)cc1=O,-8.772%
11,CCOc1cccc(NC(=O)c2cc[nH]n2)n1,87.66%
12,Cc1ccc(N2CC3(COCCN(Cc4nccs4)C3)OCC2=O)s1.O=C(O)C(F)(F)F (centres undefined),-2.22%
13,CS(=O)(=O)CCN1CCN(c2ccc(Cl)cn2)CC1,-5.169%
14,OCC1CCCCN1Cc1nc(Cc2ccccc2)no1 (centres undefined),15.34%
15,c1csc(-c2nc(CN3CCN(c4cnccn4)CC3)co2)c1,-1.577%
16,CCCn1nc(-c2nc(Cc3ccc(OC)cc3)no2)ccc1=O,-20.77%
17,Cc1cccc(C2(C(=O)NCC(C)CN3CCCC3=O)CC2)c1 (centres undefined),-2.528%
18,Cc1nc(C)n(C2CCCN(C(=O)c3cccnc3NC(C)C)C2)n1 (centres undefined),-8.043%
19,O=C(NCC1CCOC1)c1csc(-c2ccccc2)n1 (centres undefined),102.2%
20,N#Cc1ccc(CNC(=O)NC2CCN(CC(F)F)CC2)cc1,3.671%
21,O=C(NCCc1coc(-c2ccc(F)cc2)n1)NC1CCC(O)CC1 (centres undefined),2.186%
22,Cc1cc(NC(=O)CN2CCCC(Cn3cncn3)C2)no1 (centres undefined),-8.5%
23,CC(NC(=O)NCCCn1ccnc1)c1ccc2c(c1)CCC(=O)N2 (centres undefined),-10.33%

row,Compound,Percent Effect
1,Cc1cc(CN(C)Cc2ncc(-c3cccs3)o2)no1,-12.35%
2,CCOCC1CC2(CCN(C(=O)CC3=CCCCC3)CC2)CO1 (centres undefined),-15.26%
3,O=C(O)C(=O)O.c1cnc(-c2noc(C3CN(Cc4ccc5c(c4)CCO5)C3)n2)nc1,8.464%
4,COC(=O)CNC(=O)C1(NC(=O)c2ccc3[nH]ncc3c2)CCCC1,5.444%
5,O=C1NCC2(CCCN(C(=O)Nc3ccc4occc4c3)CC2)O1 (centres undefined),-22.41%
6,Cc1ccc(C(=O)N2CCN(Cc3nc(C(C)C)no3)CC2)c(=O)[nH]1,-11.93%
7,CCn1cnnc1CCNC(=O)c1ccc(F)c(Br)c1,-6.891%
8,OCC1(Cc2ccc(Cl)cc2)CCN(Cc2cccnc2)CC1,-27.42%
9,Cc1ccc(S(=O)(=O)N2CCC(Cn3cc(C(C)(C)N)nn3)CC2)s1,-17.3%
10,CCOCc1nn(C)c2c1CN(C(=O)c1ccno1)CC2,-1.809%
11,Cc1oc(-c2ccco2)nc1CN1CCc2cncnc2C1,88.65%
12,Cn1c(=O)c2cc(C(=O)NCCOc3ccccc3)ccc2n(C)c1=O,103.9%
13,CCn1nnc2c1C(COC)CN(C(=O)Cc1cccs1)C2 (centres undefined),-3.417%
14,Cc1nc(NC(=O)c2nn(-c3ccc(F)cc3C)cc2O)n[nH]1,158.1%
15,Cc1nn(C)c(N(C)C)c1CNCc1cccnc1N1CCOCC1,75.62%
16,Cc1cc(C(=O)NCCc2cn3nc(C)sc3n2)c(C)o1,-4.861%
17,CCN(CC1CCOC1)C(=O)c1cc(OC)c2c(c1)OCCO2 (centres undefined),-3.228%
18,Cc1occc1C(=O)N1CCc2ncnc(-c3cnn(C)c3)c2CC1,2.959%
19,Cc1occc1C(=O)N1C[C@@H](C(=O)NCc2ccco2)C[C@H]2OCC[C@H]21,100.5%
20,Cc1ncc2c(n1)CN(CC(=O)Nc1nccs1)CC2,121.1%
21,CCS(=O)(=O)NCc1cc(Br)c(OC)c(OC)c1,-0.2028%
22,O=C1CNc2ncnc(Nc3cccc(Cn4cccn4)c3)c2N1,129.6%
23,O=C(NCCc1cccnc1)NC1CCOC2(CCCCC2)C1 (centres undefined),-5.946%

row,Compound,Percent Effect
1,CCn1cc(NC(=O)NC2CCCc3c2cnn3CCO)cn1 (centres undefined),0.905%
2,Cc1ccc2nc(C(=O)N3CC(c4cccnc4)C3)cn2c1,95.05%
3,Cc1noc([C@@H](C)NCc2cccc(Cl)c2)c1C(=O)O.Cl,-9.594%
4,NC(=O)NCCC(=O)N1CCC(c2cc(Cc3ccccc3)n[nH]2)CC1,-24.35%
5,CC(=O)NCCCSC1CCCN(c2ccccc2F)C1=O (centres undefined),-23.33%
6,CN(C)c1ncc(NC(=O)c2cccc(Nc3cnn(C)c3)c2)cn1,-2.232%
7,COCCN1C[C@H]2CC[C@@H]1CN(CC(=O)Nc1ccn(C)n1)C2,0.2654%
8,COCCNC(=O)NC(C)COc1ccc(F)cc1F (centres undefined),119.4%
9,COc1ccc(NC(=O)Cn2nc(C)c(C)cc2=O)c(OC)c1,-17.24%
10,CCC(NC(=O)CCNC(=O)c1ccccc1F)c1cc(C)ccn1 (centres undefined),-12.53%
11,COC(=O)c1ccc2ccn(CC3CCNC3)c(=O)c2c1 (centres undefined),-6.108%
12,CN1C(=O)CC(c2ccccc2)C12CCN(c1ncc(F)cn1)CC2 (centres undefined),11.07%
13,Cc1noc(C)c1CN1CCCC1c1nnc2ccccn12 (centres undefined),107.8%
14,O=C(c1ccoc1)N1CCn2nc(CN3CCSCC3)cc2C1,-1.758%
15,CCC(O)CN1CCN(C(=O)c2cccc3[nH]ncc23)CC1 (centres undefined),10.02%
16,Cc1n[nH]cc1CNC(=O)CCCc1cccs1,-6.834%
17,CCC(C(=O)NCc1ccn(-c2ccc(F)cc2)n1)N1CCCC1=O (centres undefined),13.5%
18,O=C1CCC(C(=O)N2CCOC(Cc3cccc4ccccc34)C2)=NN1 (centres undefined),-9.724%
19,Cc1n[nH]c(C)c1C1CCCN1C(=O)c1cc(Br)c[nH]1 (centres undefined),3.439%
20,N#CC1COCCN1S(=O)(=O)c1ccc2ccccc2c1 (centres undefined),-7.007%
21,Cc1n[nH]c(C2CN(C(=O)c3ccc(=O)n(C)c3)CCO2)n1 (centres undefined),-1.43%
22,O=C(O)C(F)(F)F.O=C(c1ccc(F)cc1)N1C[C@@H]2CCN(c3cccnc3)C[C@@H]2C1,11.69%
23,Cc1nc(C(C)C)sc1C(=O)N(C)Cc1cnn(C)c1,-3.073%

row,Compound,Percent Effect
1,COC(=O)N1CCC(NC(=O)CC(C)CCc2ccccc2)CC1 (centres undefined),12.69%
2,Cc1nn(C)cc1-c1cc(C(=O)NCC(C)(C)c2ccccc2F)n[nH]1,89.7%
3,COc1ccc(CNC(C)c2cnn(C)c2)cc1OC1CCCC1 (centres undefined),106.9%
4,CN1CCN(C(=O)[C@H]2CC[C@@H]3[C@@H](CCN3Cc3nccs3)O2)CC1,100.9%
5,Cc1ccc(N2CCO[C@H]3[C@H](OCC(=O)N4CCCC4)CC[C@@H]32)cc1.O=C(O)C(F)(F)F,-12.38%
6,CS(=O)(=O)c1ccc(NC(=O)CSc2ccc3c(c2)CCC3)cn1,7.446%
7,CCN(CC)S(=O)(=O)N1CCCN(CC(=O)NC(C)C)CC1,-10.54%
8,NCCC(=O)N1CCC2(CC1)CN(C(=O)c1ccc(Cl)cc1)CCO2,94.29%
9,Cc1nc(CN2CCCC(CCc3cccc(C(F)(F)F)c3)C2)co1 (centres undefined),-5.657%
10,COCc1c(Br)cccc1NC(=O)N(C)CCO,-0.915%
11,Cn1cc(S(=O)(=O)NCC2CCN(C(=O)c3ccoc3)CC2)cn1,-16.26%
12,Cc1cncc(C(=O)N2CCCCC2c2nc[nH]n2)c1 (centres undefined),2.614%
13,COc1ccc(NC(=O)c2ccc(-n3ncc(C#N)c3N)cc2)cn1,-17.39%
14,CCCS(=O)(=O)N(C)C(=O)CCc1ccsc1,-1.511%
15,COCCN1CCC(CN(CC2CCCO2)C(=O)C2CCOCC2)CC1 (centres undefined),95.06%
16,COCCN1CCCC(O)(CN2CCN(c3ncccc3C)CC2)C1=O (centres undefined),-16.41%
17,O=C(C1CC=CC1)N1CCC2(CC1)CN(Cc1ccccn1)CCO2,-14.52%
18,Cc1nc2ccccc2nc1CN1CCn2nc(CCC(=O)O)cc2C1,11.39%
19,O=C(O)C(F)(F)F.O=C(c1ccccc1)N1CCCn2c(CN3CCCCC3)nnc2C1,-7.245%
20,CC(C)CN1CC(c2nc(-c3cccc(F)c3)c[nH]2)CC1=O (centres undefined),-7.334%
21,N#CCC(=O)NCc1nnc2n1CCN(Cc1nccs1)C2,-14.07%
22,Cc1nc(CN2CCO[C@@H]3CN(C(=O)NC(C)C)CC[C@@H]3C2)cs1.O=C(O)C(F)(F)F,-13.31%
23,CC(COCC(F)(F)F)NC(=O)c1ccc(-c2ccco2)[nH]c1=O (centres undefined),-22%

row,Compound,Percent Effect
1,CC(C)=CCN1CCc2onc(-c3ccc(F)c(F)c3)c2C1,-6.636%
2,COc1nc2c(cc1C(=O)NCc1noc(-c3ccco3)n1)CCC2,-22.9%
3,CC(C)(C)n1cc(CNC2CCN(C(=O)c3ccco3)CC2)cn1,-4.791%
4,Cc1ccnc(NCCNC(=O)Cc2c(C)[nH]c3c(C)ccc(C)c23)c1,-11.21%
5,Cc1nc(N)nc(C)c1Cc1nc(C2CC2)n[nH]1,-31.49%
6,CCn1nccc1CNc1[nH]cnc2nc(C)nc1-2,100.2%
7,CN(Cc1n[nH]c2c1CCCC2)C(=O)c1cccc(CCC(C)(C)O)c1,-30.85%
8,CCSc1cncc(NCc2ccc(N3CCNC(=O)C3)cc2)n1,-9.871%
9,O=C(O)C(F)(F)F.c1cc(CN2C[C@H](OCC3CCOCC3)[C@H]3COC[C@H]32)co1,84.18%
10,CC1Cc2ccccc2N1Cc1occc1C(=O)O (centres undefined),-32.9%
11,Cc1ccc(-n2nnc(C(=O)NC(C)C)c2C2CC2)cc1,124.2%
12,O=C1N(c2ccc(Br)cc2)Cc2n[nH]c(=O)n21,-3.118%
13,CNC(=O)[C@@H]1C[C@H](N)CN1S(=O)(=O)c1cc(Cl)c(Cl)s1,-16.04%
14,COc1cccc(CC(=O)N2CC[C@@H]3[C@H](CC2)N(C)CCS3(=O)=O)c1.O=C(O)C(F)(F)F,107.9%
15,CCOCC(=O)N1CCOCC2(CCN(c3ncccn3)C2)C1.O=C(O)C(F)(F)F (centres undefined),115.1%
16,Cc1cc2ccccc2n1CCC(=O)N1CCN(C)CC1C(N)=O (centres undefined),104.9%
17,CN(C)c1nccnc1C1CCN(c2cnccn2)CC1,116.7%
18,Cc1noc(C(C)N2CCN(CCc3ccncc3)CC2)n1 (centres undefined),-4.658%
19,Brc1cc2c(cc1CN1CCC(N3CCCCC3)CC1)OCCO2,-3.138%
20,Cc1ccc(CN2CC(O)CN(C(=O)C3CC3)CC2=O)cc1 (centres undefined),98.84%
21,Cc1cc(N(C)C)cc(C2CCN(S(=O)(=O)c3cccnc3)C2)n1 (centres undefined),129.7%
22,CCC(=O)N1CCC2(CC1)CC(N1CCOCC1)c1cc(C)ccc12.O=C(O)C(F)(F)F (centres undefined),0.6162%
